Drawing on PubChem BioAssay (NCI), this text covers growth for seven compounds.

The panel holds about 83,000 compounds, 20% with a hit somewhere; the sample as a whole holds those more often.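 96-well plates, one dose, 48 hours. Percent growth reported; active if below 10.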 Values without a mark were called inactive. The source made the active and inactive calls.

Some test systems named below: NCI-H226 lung; NCI-H322M lung; HOP-62 NSCLC; NCI-H460 lung; HOP-92 NSCLC; NCI-H522 lung; A549/ATCC NSCLC; 786-0 renal; COLO 205 colon; DU-145 prostate; K-562 leukemia; MALME-3M melanoma; MDA-MB-231 breast; RXF 393 renal; SF-268 CNS; SF-295 CNS; SF-539 CNS; UACC-257 melanoma; M14 melanoma.
Holding throughout (experiment): NCI-60 one-dose screen, 48 h (100 = growth as untreated, 0 = no growth, -100 = all killed)
Holding throughout (conditions): 10 µM unless noted

In the case of `O=C1CC2C=CCN2C=C1NC(=O)c1ccccc1` (configuration not stated), the growth was 102% in the experiment with NCI-H226 lung; 99.8% in the experiment on NCI-H322M lung; 114% in the experiment with HOP-62 NSCLC; 111% in the experiment with NCI-H460 lung; 110% in the experiment with HOP-92 NSCLC; 104% in the experiment with NCI-H522 lung. Moreover, the growth in the experiment on A549/ATCC NSCLC was 92.6%; in the experiment on 786-0 renal, 98.5%; with COLO 205 colon, 102%; in the experiment with DU-145 prostate it was 103%; with K-562 leukemia, 92.7%; in the experiment with MALME-3M melanoma it was 93.9%. Further, the growth is 112% in the experiment on MDA-MB-231 breast; 105% in the experiment on RXF 393 renal; 98.7% in the experiment with SF-268 CNS; 98% in the experiment with SF-295 CNS; 107% in the experiment with SF-539 CNS; 99.8% in the experiment on UACC-257 melanoma. In the experiment on M14 melanoma, the growth was 98.8%.

Take `FC(F)(F)c1cc(N2CCCCC2)nc(NCCCNc2ccnc3cc(Cl)ccc23)n1`: the growth with NCI-H226 lung was 73.6%; in the experiment with NCI-H322M lung, 80%; with HOP-62 NSCLC, 73.5%; in the experiment on NCI-H460 lung, 74.4%; with HOP-92 NSCLC, 32.9%; in the experiment on NCI-H522 lung, 47.4%. Further, the growth was 50.5% in the experiment on A549/ATCC NSCLC; 59.7% in the experiment on 786-0 renal; 7.41% (active) in the experiment with COLO 205 colon; 81.8% in the experiment on DU-145 prostate; 11.2% in the experiment with K-562 leukemia; 72.7% in the experiment with MALME-3M melanoma. In addition, the growth in the experiment on MDA-MB-231 breast was 87.9%; in the experiment with RXF 393 renal, 59.7%; with SF-268 CNS, 70.3%; with SF-295 CNS, 51.1%; in the experiment on SF-539 CNS it was 74.8%; in the experiment on UACC-257 melanoma it was 53.3%. In the experiment on M14 melanoma, the growth was 70.9%.

On to `NS(=O)(=O)Oc1cccc(-c2nc3sccn3c2-c2ccccc2)c1`, for which the growth with NCI-H226 lung was 85.4%; with NCI-H322M lung it was 89.7%; in the experiment with NCI-H460 lung, 38.9%; in the experiment with HOP-92 NSCLC, 45.8%; in the experiment on NCI-H522 lung it was 61.5%; with A549/ATCC NSCLC, 52.6%. The growth was 65.5% in the experiment on 786-0 renal; 69.7% in the experiment with COLO 205 colon; 89.9% with DU-145 prostate; 16.7% with K-562 leukemia; 41.3% in the experiment on MALME-3M melanoma; 60.3% in the experiment with MDA-MB-231 breast. In addition, the growth in the experiment with RXF 393 renal was 50%; in the experiment on SF-268 CNS, 70.1%; with SF-295 CNS it was 28.8%; in the experiment with SF-539 CNS, 31.9%; with UACC-257 melanoma it was 74.4%; in the experiment on M14 melanoma, 20.4%.

Consider `CN(C)C(=O)OCc1ccc2c(Cl)cc(Cl)c(O)c2n1`, for which the growth in the experiment on NCI-H226 lung is 68.3%; in the experiment on NCI-H322M lung, 53.8%; with HOP-62 NSCLC, 27.3%; in the experiment on NCI-H460 lung it was 31.3%; in the experiment on HOP-92 NSCLC, 58.8%; with NCI-H522 lung it was 65.1%. Further, the growth is 25% with A549/ATCC NSCLC; 48.7% with 786-0 renal; 104% in the experiment on COLO 205 colon; 39.7% with DU-145 prostate; 20% in the experiment with K-562 leukemia; 46% in the experiment on MALME-3M melanoma. Besides, the growth was 54.6% in the experiment on MDA-MB-231 breast; 67.6% with RXF 393 renal; 25.8% in the experiment with SF-268 CNS; 34.5% in the experiment with SF-295 CNS; 26.1% in the experiment with SF-539 CNS; 48.5% in the experiment with UACC-257 melanoma. The growth with M14 melanoma is 12.6%.

Turning to `CC(C)=CCC[C@](C)(O)C1CC[C@]2(C)[C@@H]1CC[C@@H]1[C@@]3(C)CC/C(=N\OCCC#N)C(C)(C)[C@@H]3CC[C@]12C` (some centres not stated), the growth is 68% with NCI-H226 lung; 98.8% in the experiment on NCI-H322M lung; 89.5% in the experiment on HOP-62 NSCLC; 79.6% in the experiment with NCI-H460 lung; 105% in the experiment with HOP-92 NSCLC; 68.7% in the experiment with NCI-H522 lung. Further, the growth is 76.2% with A549/ATCC NSCLC; 86.2% in the experiment on 786-0 renal; 83.9% in the experiment with COLO 205 colon; 83.9% with DU-145 prostate; 67.6% in the experiment with K-562 leukemia; 71.8% in the experiment on MALME-3M melanoma. The growth was 94.1% in the experiment with MDA-MB-231 breast; 109% in the experiment with RXF 393 renal; 87.4% in the experiment on SF-268 CNS; 97.9% in the experiment on SF-295 CNS; 91.9% with SF-539 CNS; 86.1% in the experiment on UACC-257 melanoma. Further, the growth in the experiment with M14 melanoma was 88.5%.

`CC1(C)CC[C@]2(CO)CC[C@]3(C)[C@H](CC[C@@H]4[C@@]5(C)CC[C@H](O)C(C)(C)[C@@H]5CC[C@]43C)[C@H]2[C@H]1O`: the growth in the experiment with NCI-H226 lung is 79.1%; in the experiment on NCI-H322M lung, 69.2%; with HOP-62 NSCLC, 54.6%; with NCI-H460 lung it was 21%; in the experiment on HOP-92 NSCLC, 105%; with NCI-H522 lung, 84.8%. Further, the growth in the experiment with A549/ATCC NSCLC is 56.8%; in the experiment on 786-0 renal it was 79.3%; with COLO 205 colon, 93.8%; in the experiment on DU-145 prostate, 77.7%; in the experiment with K-562 leukemia, 83.9%; with MALME-3M melanoma, 78.1%. Moreover, the growth was 26.5% in the experiment with MDA-MB-231 breast; 61.1% in the experiment on RXF 393 renal; 83.7% in the experiment with SF-268 CNS; 86.4% in the experiment with SF-295 CNS; 12.8% in the experiment with SF-539 CNS; 104% in the experiment on UACC-257 melanoma. For the same compound, the growth with M14 melanoma is 99.7%.

Take `Cc1ccc(OCCOCCOCCOCCOc2ccc(C)n(O)c2=S)c(=S)n1O`: the growth was 7.35% (active) with NCI-H226 lung; 23.6% with NCI-H322M lung; -0.489% (active) with HOP-62 NSCLC; 1.54% (active) in the experiment with NCI-H460 lung; 36.8% with HOP-92 NSCLC; 17.9% in the experiment on NCI-H522 lung. The growth was 12.5% in the experiment on A549/ATCC NSCLC; -5.93% (active) with 786-0 renal; 5.35% (active) in the experiment on COLO 205 colon; 17.5% in the experiment with DU-145 prostate; 16.2% in the experiment on K-562 leukemia; 15.6% with MALME-3M melanoma. Moreover, the growth is 34.9% in the experiment with MDA-MB-231 breast; 38.6% in the experiment with RXF 393 renal; 11.4% with SF-268 CNS; 18.2% in the experiment with SF-295 CNS; 5.23% (active) with SF-539 CNS; -9.07% (active) in the experiment on UACC-257 melanoma. The growth in the experiment on M14 melanoma is -16.1% (active).
